Inconclusive results are not listed. Activity calls are given as the source filed them. Calls come from the whole dose curve; as a rule, active = well fitted curve in the direction sought with a large enough effect; inconclusive = small, poorly fitted or top-dose-only effect, or another doubt; inactive = no such curve, though single readings can be large; an effect the other way counts as inactive or inconclusive. Where a SMILES comes first, the peptide text is derived from it.
What was measured:
[1] = biological target: Calcium and integrin-binding protein 1 (Homo sapiens) (UniProt Q99828); test: Primary qHTS for Identification of Calcium Integrin Binding Protein 1 (CIB1) Competitor (AID 1508620);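 note: GST tagged CIB1 binding a fluorescein labelled alphaIIb integrin peptide tracer; top concentration of the series differs between compounds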
Chain of Calcium and integrin-binding protein 1 (Homo sapiens) (Q99828 whole entry, looked up): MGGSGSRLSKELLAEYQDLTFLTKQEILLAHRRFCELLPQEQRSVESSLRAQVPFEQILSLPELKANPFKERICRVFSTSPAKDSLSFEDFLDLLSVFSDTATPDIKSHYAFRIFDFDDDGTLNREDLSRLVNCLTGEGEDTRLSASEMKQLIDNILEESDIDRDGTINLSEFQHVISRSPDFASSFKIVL
Method in brief: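 Fluorescence polarization competition: GST-tagged CIB1 (1 uM final) preincubated with compound 15 min at room temperature, then FITC-labelled alphaIIb peptide (100 nM final) added. After 15 min at room temperature, polarization read at Ex 480/Em 540.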

[2] = Primary qHTS for inhibitors of nuclear receptor binding SET domain protein 2 (NSD2) in an isogenic RCH-ACV NSD2 p.E1099K mutant (9B) (AID 1645876); note: nearly all actives have a fitted effect of over 70% in size
[3] = Primary qHTS for inhibitors of nuclear receptor binding SET domain protein 2 (NSD2) in an RCH-ACV wild type WT cells (2C) (AID 1645877); note: nearly all actives have a fitted effect of over 70% in size
% is set by controls: 0 for no effect and ±100 for the full control effect.

C/C=C(\C)C(=O)OC[C@H]1O[C@@H](O[C@H]2[C@@H](O[C@H]3O[C@H](CO)[C@@H](O)[C@H](O)[C@H]3O[C@@H]3O[C@H](CO)[C@@H](O)[C@H](O)[C@H]3O)O[C@H](COC(=O)/C(C)=C/C)[C@@H](O)[C@@H]2O)[C@H](O)[C@@H](O)[C@@H]1O
inactive: Potency [1] | activity change, negative = viability loss [2] -10.2% [at 9.23 µM] | activity change, negative = cell killing [3] -10.7% [at 9.23 µM]

CC(=O)NC(Cc1ccccc1)C(=O)NC(C(=O)O)C(C)C (stereo not drawn) (Ac-Phe-Val-OH; configuration not given here)
inactive: Potency [1] | Potency [2] | Potency [3]

COC(=O)[C@H](O)[C@H]1C(C)(C)[C@H](OC(C)=O)[C@@]2(O)C(=O)[C@]1(C)C1CC[C@]3(C)C(CC(=O)O[C@H]3c3ccoc3)[C@]13O[C@@H]32 (stereo partly drawn)
inactive: Potency [1] | Potency [2] | Potency [3]

C=C1C(O)CC2C(C(=O)O)=COC(O[C@@H]3O[C@H](COC(=O)c4ccc(O)cc4)[C@@H](O)[C@H](O)[C@H]3O)C12 (stereo partly drawn)
inactive: Potency [1] | Potency [2] | Potency [3]

CC1=C2CC(O)(C(C)(C)O)C(O[C@@H]3O[C@H](CO)[C@@H](O)[C@H](O)[C@H]3O)CC(C)C2CC1=O (stereo partly drawn)
inactive: Potency [1] | Potency [2] | Potency [3]

C[C@@H]1C[C@@H](O)[C@@]23CO[C@]2(CO)CCC[C@@H]3[C@@]12C[C@@H](c1ccoc1)OC2=O
inactive: Potency [1] | Potency [2] | Potency [3]

CC1C(O)C(O)C2C(C(=O)OCCc3ccc(O)cc3)=COC(O[C@@H]3O[C@H](CO)[C@@H](O)[C@H](O)[C@H]3O)C12 (stereo partly drawn)
inactive: Potency [1] | Potency [2] | Potency [3]

CC(=O)[C@@H]1C[C@H](C(C)(C)O[C@@H]2O[C@H](CO)[C@@H](O)[C@H](O)[C@H]2O)CC[C@@]2(CO)OC(=O)C[C@@H]12
inactive: Potency [1] | Potency [2] | Potency [3]

CC[C@H]1OC(=O)[C@H](C)[C@@H](O[C@H]2C[C@@](C)(OC)[C@@H](O)[C@H](C)O2)C(C)[C@@H](O[C@@H]2O[C@H](C)C[C@H](N(C)C)[C@H]2O)[C@](C)(O)C[C@@H](C)CN(C)[C@H](C)[C@@H](O)[C@]1(C)O (stereo partly drawn)
inactive: Potency [1] | Potency [2] | Potency [3]

CC1=C2C(=O)C=C(CO)C2[C@H]2OC(=O)[C@H](C)[C@@H]2[C@@H](OC(=O)Cc2ccc(O)cc2)C1 (stereo partly drawn)
inactive: Potency [1] | Potency [2] | Potency [3]

COc1c(O[C@@H]2O[C@H](CO)[C@@H](O)[C@H](O)[C@H]2O)c(CCC(=O)O)cc2ccoc12
inactive: Potency [1] | Potency [2] | Potency [3]

COc1cc(C(CO)CO[C@@H]2O[C@H](CO)[C@@H](O)[C@H](O)[C@H]2O)ccc1O (stereo partly drawn)
inactive: Potency [1] | Potency [2] | Potency [3]

CC1(C)CC[C@]2(C(=O)O)CC[C@]3(C)C(=CCC4[C@@]5(C)C[C@@H](O)[C@H](O)[C@](C)(CO)C5CC[C@]43C)[C@@H]2[C@@H]1O (stereo partly drawn)
inactive: Potency [1] | Potency [2] | Potency [3]

C=C1[C@H](OC(C)=O)[C@H]2[C@@H](OC(C)=O)C(C)C[C@]2(OC(C)=O)C(=O)[C@H](C)/C=C/C(C)(C)C(=O)[C@H](OC(=O)C(C)C)[C@H]1OC(C)=O (stereo partly drawn)
inactive: Potency [1] | Potency [2] | Potency [3]

C[C@]1(O)CC[C@@H]2C(C(=O)O)=CO[C@@H](O[C@@H]3O[C@H](CO)[C@@H](O)[C@H](O)[C@H]3O)[C@@H]21
inactive: Potency [1] | Potency [2] | Potency [3]

CC1(C)OC(=O)CC(O)C2(C)C1CC(=O)C1(C)C2C(O)CC2(C)C(c3ccoc3)OC(=O)C3OC321 (stereo not drawn)
inactive: Potency [1] | Potency [2] | Potency [3]

CC(=O)c1ccc(O[C@@H]2OC[C@@H](O)[C@H](O)[C@H]2O[C@]2(CO)O[C@H](CO)[C@@H](O)[C@@H]2O)c(O)c1
inactive: Potency [1] | Potency [2] | Potency [3]

C=CCc1ccc(O[C@@H]2O[C@H](CO)[C@@H](O)[C@H](O)[C@H]2O)c(O[C@@H]2O[C@H](CO)[C@@H](O)[C@H](O)[C@H]2O)c1
inactive: Potency [1] | Potency [2] | Potency [3]

CC1(C)CC[C@]2(C(=O)O)CC[C@]3(C)C(=CCC4[C@@]5(C)C(=O)C[C@H](O)[C@@](C)(CO)C5CC[C@]43C)[C@@H]2C1 (stereo partly drawn)
inactive: Potency [1] | Potency [2] | Potency [3]

C[C@H]1/C=C/C=C/C=C/C=C/C=C/[C@@H](O)[C@H](C(=O)O)[C@H](O)C[C@H](O)CCC[C@H](O)C[C@H](O)C[C@H](O)[C@@H](C)C(=O)O[C@@H]1C
inactive: Potency [1] | Potency [2] | Potency [3]

CC1CCC2C(C)(C)C(O)C(O)CC2(C)C12Cc1c(O)cc(CO)c(C=O)c1O2 (stereo not drawn)
inactive: Potency [1] | Potency [2] | Potency [3]

C[C@@H]1O[C@@H](O[C@@H]2\C=C/C=C\C=C/C=C\C[C@H](C)OC(=O)/C=C\[C@H]3O[C@@H]3C[C@H](O)C[C@]3(O)C[C@@H](O)[C@@H](C(=O)O)[C@H](C2)O3)[C@H](O)[C@H](N)[C@@H]1O
inactive: Potency [1] | Potency [2] | Potency [3]

CC(=O)O[C@H]1C[C@@]2(C)[C@@H](CC[C@H]3[C@@]4(C)C=CC(=O)[C@@H](C)[C@@H]4[C@H](OC(C)=O)C(=O)[C@@]32C)/C1=C(\CCC=C(C)C)C(=O)O
inactive: Potency [1] | Potency [2] | Potency [3]

C/C=C1/C[N+](C)([O-])C2Cc3c([nH]c4ccccc34)C(=O)CC1C2C(=O)OC (stereo not drawn)
inactive: Potency [1] | Potency [2] | Potency [3]

C[C@]1(OC(=O)/C=C/c2ccc(O)cc2)C[C@@H](O)[C@]2(O)C=CO[C@@H](O[C@@H]3O[C@H](CO)[C@@H](O)[C@H](O)[C@H]3O)C12 (stereo partly drawn)
inactive: Potency [1] | Potency [2] | Potency [3]

C=C1C(=O)OC[C@H]2C(C(=O)O)=CC3CC(C)(C)C[C@@]132 (stereo partly drawn)
inactive: Potency [1] | Potency [2] | Potency [3]

Reference: PubChem BioAssay (NCATS)
